Assay results reported in PubChem BioAssay (NCI).
About 83,000 compounds went through this panel and 20% of them were active in at least one assay; those are over-represented in the sample as a whole.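 Activity criterion: percent growth below 10, measured after cells in 96-well plates were exposed to a single compound concentration for 48 hours.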 Values without a mark were called inactive. The source made the active and inactive calls.

Legend:
Test in all cases: NCI-60 one-dose screen, 48 h (100 = growth as untreated, 0 = no growth, -100 = all killed)
DU-145 prostate = conditions: 10 µM unless noted
K-562 leukemia = conditions: 10 µM unless noted
MALME-3M melanoma = conditions: 10 µM unless noted
MDA-MB-231 breast = conditions: 10 µM unless noted
RXF 393 renal = conditions: 10 µM unless noted
SF-268 CNS = conditions: 10 µM unless noted
SF-295 CNS = conditions: 10 µM unless noted
SF-539 CNS = conditions: 10 µM unless noted
UACC-257 melanoma = conditions: 10 µM
M14 melanoma = conditions: 10 µM unless noted
HCT-15 colon = conditions: 10 µM unless noted
HT29 colon = conditions: 10 µM unless noted
SNB-75 CNS = conditions: 10 µM unless noted
SNB-19 CNS = conditions: 10 µM unless noted
U251 CNS = conditions: 10 µM unless noted
PC-3 prostate = conditions: 10 µM unless noted
SK-MEL-5 melanoma = conditions: 10 µM unless noted
UACC-62 melanoma = conditions: 10 µM unless noted
LOX IMVI melanoma = conditions: 10 µM unless noted
SK-MEL-28 melanoma = conditions: 10 µM unless noted

SMILES	growth (DU-145 prostate)	growth (K-562 leukemia)	growth (MALME-3M melanoma)	growth (MDA-MB-231 breast)	growth (RXF 393 renal)	growth (SF-268 CNS)	growth (SF-295 CNS)	growth (SF-539 CNS)	growth (UACC-257 melanoma)	growth (M14 melanoma)	growth (HCT-15 colon)	growth (HT29 colon)	growth (SNB-75 CNS)	growth (SNB-19 CNS)	growth (U251 CNS)	growth (PC-3 prostate)	growth (SK-MEL-5 melanoma)	growth (UACC-62 melanoma)	growth (LOX IMVI melanoma)	growth (SK-MEL-28 melanoma)
COc1ccc(C(=O)n2cc(C=O)c3ccccc32)cc1	105%	82.1%	93.2%	91.8%	106%	92.5%	99.6%	89.2%	103%	82.8%	87.9%	118%	99%	87.5%	93.9%	90.5%	98.1%	81.6%	76.2%	102%
CN1CCN(Cc2ccc(NC(=O)c3cncc(C#Cc4cnc5ccc(O[C@H]6CCOC6)nn45)c3)cc2C(F)(F)F)CC1	-78.9% (active)	0.583% (active)	-87.5% (active)	-59.7% (active)	-76.9% (active)	-63.8% (active)	-81.8% (active)	-92% (active)	-52% (active)	-87.2% (active)	-49.3% (active)	-67.8% (active)	-95.9% (active)	-69.2% (active)	-85.4% (active)	-9.05% (active)	-95.2% (active)	-45.3% (active)	-88.1% (active)	-80.3% (active)
NS(=O)(=O)c1ccc(Nc2nc(N/N=C/c3ccc(F)cc3)nc(Nc3ccccc3)n2)cc1	31.1%	54.6%	57.5%	61.8%	57.9%	41.3%	70.1%	62.2%	47.2%	57.9%	79.3%	4.73% (active)	96.4%	69.9%	11.9%	39.9%	38.1%	60.5%	60.6%	63.3%
Brc1cccc(/C=N/Nc2nc(N/N=C/c3cccc(Br)c3)nc(N3CCOCC3)n2)c1	27.3%	14.5%	-54% (active)	66.1%	-68% (active)	68.4%	29.1%	56.4%	35.9%	31.7%	-8.94% (active)	6.61% (active)	107%	77.9%	42.7%	36.5%	20.7%	56%	5.23% (active)	17.1%
CCN1C(=O)N(CC)C2SC(N/N=C/c3ccccc3F)=NC21 (stereo not given)	16.6%	9.76% (active)	71.1%	24.1%	46.4%	45.4%	11.6%	-16.7% (active)	61%	17.2%	16.2%	0.675% (active)	21.5%	24.6%	16.4%	29.8%	11.1%	37.6%	15.6%	54.8%
COc1ccc(/C=C/C(=O)c2nnn(-c3ccc(Br)cc3)c2C)cc1OC	73.5%	19.2%	83%	83.3%	80.3%	89.4%	80.2%	83.7%	85.3%	60.4%	60.7%	62.2%	81.6%	78.9%	86.8%	75.3%	63.9%	62%	43.5%	96.5%
CC(C)C(=O)Nc1ccc(-c2nc(-c3cccc(O)c3)c(-c3ccnc(Br)c3)[nH]2)cc1	69.3%	7.32% (active)	40.8%	58.5%	-31.5% (active)	54.8%	-40.5% (active)	34.5%	52.7%	49.4%	65.6%	41%	4.68% (active)	47%	42.5%	29.7%	42.7%	31.8%	38.4%	50.3%
C#CCOc1ccc(C(Nc2ccc(OC)cc2)c2nnnn2C2CCCCC2)cc1 (stereo not given)	109%	94.4%	98.5%	86.6%	114%	102%	100%	104%	102%	97.2%	97.1%	101%	92.6%	93.3%	89.9%	93.8%	100%	73.4%	89.2%	109%
CN(C)c1ncc(/C=C2\SC(=S)N(Cc3ccccc3Cl)C2=O)s1	97.8%	68%	109%	83.9%	107%	94.3%	66.4%	74.5%	98.5%	94.1%	84.6%	88.8%	88.1%	78.6%	42%	91.1%	101%	94.6%	69.2%	104%
CCOC(=O)C1=C(C)Nc2nc3ccccc3n2C1c1cccc(Br)c1 (stereo not given)	93.3%	29.9%	51.9%	79%	99.7%	94.7%	60.7%	85.8%	87.1%	63.4%	48.5%	49.3%	53.9%	77.2%	88.8%	84.1%	80.4%	60.3%	82.3%	84.9%
CC1COc2c(N3CCN(C)CC3)c(F)cc3c(=O)c(C(=O)N/N=C/c4cc[nH]c4)cn1c23 (stereo not given)	42%	-27.8% (active)	-3.02% (active)	44.4%	16%	59.1%	70.3%	38.5%	-74.5% (active)	-79.8% (active)	47.1%	14.6%	74.4%	9.01% (active)	-41.6% (active)	27.9%	25.3%	76%	-88.5% (active)	57.3%
CS(=O)(=O)c1nccc(-c2c(-c3ccc(F)c(OCc4ccccc4)c3)nc3sccn23)n1	-64% (active)	75.9%	115%	93.1%	94.7%	104%	98.5%	95.1%	17.8%	51.7%	79.1%	103%	103%	96.7%	107%	-11.3% (active)	96.2%	87%	44.6%	85.9%
CCC(CC)n1c(=O)c(SC2=NC3C(NN2)N(CC)C(=O)N3CC)c(C(=O)O)c2ccccc21 (stereo not given)	16.2%	11.1%	68.1%	19.1%	13.4%	52.4%	22.3%	3.93% (active)	59.9%	16%	14.2%	2.44% (active)	39.6%	35.2%	14.8%	23.9%	6.37% (active)	22.5%	23%	65.4%
Cn1cc2c(c1)-c1c(sc3nc(-c4ccc(NC(=O)Nc5cc(C(C)(C)C)on5)cc4)cn13)CC2	57.9%	15.3%	66.2%	49.8%	-23.4% (active)	50.5%	-41% (active)	22.3%	93.1%	60.5%	12.2%	21.9%	-1.5% (active)	46.7%	24.3%	38.7%	63.1%	87.7%	16.9%	54.2%
CCN1C(=O)N(CC)C2SC(N/N=C/c3ccc(F)cc3)=NC21 (stereo not given)	16%	14.2%	54.7%	32.4%	47.3%	42.4%	12.1%	-4.01% (active)	57.8%	14.6%	14.9%	3.77% (active)	38.2%	28.1%	15%	30.3%	15.3%	33.6%	14.1%	58.9%
